A selection: hits, their analogues and other compounds. The true share with any hit is near 4.5%.
DAX1 inh-1 = DAX1 (NR0B1) inhibitors on StAR promoter, primary screen, cell-based, luminescence, SF-1 (NR5A1), full-length DAX-1; HEK293T StAR-luciferase reporter, SF-1/DAX-1 repression relief; AID 652010, 2013; inhibition, % at 6.8 µM; 370,000 tested, 1.1% active;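 active means inhibition above the mean over all tested compounds plus 3 SD, cut at about 3.6% in these data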;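 further: 0% = DAX-1 cells with DMSO and 100% = cells lacking DAX-1 with DMSO; higher inhibition means more luminescence from relief of DAX-1 repression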
hgDAF-12 ag = H. glycines DAF-12 receptor agonists, primary screen, cell-based, luminescence, HEK293, GAL4 fusion, UAS-luciferase. Nuclear hormone receptor DAF-12 (Heterodera glycines), GAL4 fusion. HEK293 GAL4-hgDAF12 UAS-luciferase reporter, agonist luminescence; normalized to butyrate control. activation, % at 6.8 µM. 370,000 tested, 1.8% active. AID 687014, 2013;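 active means activation above a cutoff set at the mean of all screened compounds plus 3 SD, cut at about 10% in these data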;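 further: 0% = DMSO wells and 100% = sodium butyrate wells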
DAX1 inh-2 = DAX1 (NR0B1) inhibitors, primary screen, cell-based, HEK293, Gal4-DAX1, luciferase luminescence; 340,000 tested, 0.99% active; inhibition, % at 6.75 µM; HEK293 Gal4-DAX1 luciferase reporter;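 active means inhibition above the mean over all tested compounds plus 3 SD, cut at about 4.2% in these data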;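 further: 0% = DAX1-transfected cells with DMSO and 100% = empty-vector control cells with DMSO; inhibition shows as a rise in luminescence from relieved DAX1 repression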
Target sequence (P51843 207-470 limits assumed): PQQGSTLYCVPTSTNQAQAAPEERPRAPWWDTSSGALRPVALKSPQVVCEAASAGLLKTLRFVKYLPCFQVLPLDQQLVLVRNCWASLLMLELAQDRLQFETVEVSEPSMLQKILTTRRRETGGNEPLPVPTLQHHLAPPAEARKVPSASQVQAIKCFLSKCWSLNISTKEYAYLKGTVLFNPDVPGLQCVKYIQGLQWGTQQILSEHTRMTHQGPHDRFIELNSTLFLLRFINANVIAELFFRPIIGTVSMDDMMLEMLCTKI
GAA850 FXN act = FXN promoter activators, primary screen, cell-based, luciferase luminescence, HEK293 lucGAA850. HEK293 lucGAA850 FXN promoter luciferase reporter, 24 h; percent of 10 µM SAHA response. AID 540364, 2011. 360,000 tested, 0.56% active. activation, % at 6 µM;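 active means activation above the average of all compounds screened plus 3 SD, cutoff fixed separately per campaign, cut at about 7.5% in these data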;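 further: 0% = DMSO wells and 100% = 10 µM SAHA wells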
ssDAF12 agonist = S. stercoralis DAF-12 nuclear receptor activators, primary screen, cell-based, luminescence, HEK293, GRIP1 co-expression, lit1-tk-luc. Nuclear hormone receptor DAF-12 (Strongyloides stercoralis). HEK293 ssDAF-12/GRIP1 lit1-tk-luc reporter; % of 3 µM dafachronic acid response. activation, % at 6.8 µM. 370,000 tested, 1% active. AID 652126, 2013;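 active means activation above the mean over all tested compounds plus 3 SD, cut at about 0.9% in these data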;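 further: 0% = DMSO-only wells and 100% = 3 µM delta7-dafachronic acid wells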
hcDAF-12 act = H. contortus DAF-12 nuclear receptor activators, primary screen, cell-based, luminescence, HEK293, lit1-tk-luc reporter | 370,000 tested, 1.4% active | HEK293 hcDAF-12 lit1-tk-luc reporter; 0% DMSO, 100% Δ7-dafachronic acid | activation, % at 6.8 µM;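 active means activation above the mean of all tested compounds plus 3 SD, cut at about 5.5% in these data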;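 further: 100% = response to 3 µM Δ7-dafachronic acid high control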
* hit, by the source's call; · = no result given.

SMILES	DAX1 inh-1	hgDAF-12 ag	DAX1 inh-2	GAA850 FXN act	ssDAF12 agonist	hcDAF-12 act
O=C(Nc1ccc(Br)cn1)c1coc(=O)c(Br)c1	0	-1	1	0	-1	-1
CC(=O)Nc1sc(N/N=C/c2ccccc2)nc1-c1ccc(C)cc1	1	4	5.0*	1	-1	2
COc1ccc(OC)c(NC(=O)c2cnc(Nc3ccccc3OC)c3ccccc23)c1	-2	-1	-2	-3	-2	-2
Cc1nc2ccc(NC(=O)c3ccc([N+](=O)[O-])cc3)cc2[nH]1	1	4	1	3	-1	2
CCCCCCCc1ccc(-c2ccc(O)cc2)nc1	1	12*	0	5	-1	2
Cc1ccc(C(=O)Nc2ccc(N3CCCC3)cc2)cc1	2	12*	0	4	0	1
C=CCOc1ccc(/C=C/C(C)=N\O)cc1	3.9*	9	2	6	0	3
Cc1ccc(NC(=O)OC2CC3CC2[C@H]2CCCCN2C3)cc1C (stereo partly specified)	0	7	·	·	-1	0
CCCCCn1nnnc1C1(C)CCCC(=O)N1Cc1ccco1 (stereo unspecified)	0	2	·	·	-1	0
CC(C)C[C@H](NC1(C(=O)NCCc2c[nH]c3ccccc23)CCC1)C(=O)NCCCc1ccccc1	·	3	·	·	-1	1
CCC(=O)N1CCC1(C)C(=O)Nc1cc(-c2ccccc2)nn1C (stereo unspecified)	3	11*	·	2	-1	-1
O=C(Nc1c(-c2ccc(F)cc2)nc2ncccn12)c1ccc(F)cc1	-1	-2	·	·	-1	-2
C[C@H](CO)N1C[C@H](C)[C@@H](CN(C)Cc2cncnc2)Oc2cc(Br)ccc2S1(=O)=O	0	1	0	-1	-1	-2
CSc1ccc(Cc2ccc(Cl)cc2Cl)nn1	1	4	4.3*	1	-1	0
Cc1ccc(OCc2nc(-c3ccccn3)no2)c(Br)c1	3	2	-2	-4	0	6
Cc1ccccc1NC(=O)c1ccc(-c2ccc(Cl)cc2Cl)o1	0	0	0	2	-1	0
S=C(c1ccc(-c2ccc(Br)cc2)o1)N1CCOCC1	2	12*	·	6	0	3
Cc1ccc(OC(=O)c2cccc(S(=O)(=O)N3CCCC3)c2)c(-n2nc3ccccc3n2)c1	2	11*	4	4	-1	1
CC(=NNC(=O)CSc1nnc(-c2ccccc2)n1-c1ccccc1)c1cccc([N+](=O)[O-])c1	-2	-3	·	·	-2	-4
COC1=C[C@H](C(=O)N[C@H]2CCCC[C@@H]2NC(C)=O)[C@@]2(C)Cc3ccccc3[C@H]2CC1=O	-1	-2	·	·	-2	-1
N#CCC[C@@H]1CC[C@]2(CCCN(Cc3ccc(Cl)cc3)C2)O1	0	0	·	·	-1	1
CCn1cc(CN2CCCC(C(=O)c3ccc(-c4ccccc4)cc3)C2)cn1 (stereo unspecified)	0	-4	·	1	-2	-2
O=C1NC(=O)/C(=C/c2ccc(O)cc2)S1	1	14*	1	0	-1	0
O=C(NCc1nnc(SCC(=O)N2CCc3ccccc32)o1)c1ccco1	0	-1	0	1	-1	-1
COC(=O)CCCCCCCC(=O)Nc1nnc(C(F)(F)F)s1	0	-2	6.1*	-1	-1	-1
SMILES	DAX1 inh-1	hgDAF-12 ag	DAX1 inh-2	GAA850 FXN act	ssDAF12 agonist	hcDAF-12 act
COc1ccc(C)cc1NC(=O)c1cc2ccccc2o1	0	5	2	5	1.6*	6.0*
COC(=O)c1cc(-c2ccc(C)cc2)c(=O)n2c1CCC2	-2	3	·	·	0	2
c1cn2cc(CSC3CCCCC3)nc2s1	2	13*	2	4	1	2
O=C(NCCCn1ccnc1)Nc1ccc(Cl)c(Cl)c1	1	0	0	-2	-1	5.8*
CCN1CCCCC(NC(=O)c2ccc(F)cc2)C1=O (stereo unspecified)	1	1	·	·	-1	0
COc1ccc(CNC(=O)c2cc(C)nn2-c2ccccc2)cc1	0	-2	6.7*	0	-1	0
CS(=O)(=O)N1CCN(c2ccc(NC(=S)NC(=O)c3cccs3)cc2)CC1	0	0	0	-1	-1	0
COc1ccc(-c2cc3cc(OC)c(OC)cc3c(C)n2)cc1	1	11*	0	5	-1	0
O=C(CCCOc1ccc(Cl)cc1)NC1CCCCC1	0	0	-1	-1	-1	-2
O=C(O)c1cc(OCc2ccccc2)cc(OCc2ccccc2)c1	0	2	0	0	-1	0
OC(COc1ccccc1)CN1CCCC1 (stereo unspecified)	1	0	4	0	0	0
CC(=O)Nc1nc(-c2ccc3c(c2)OCO3)cs1	2	12*	1	3	0	3
Cc1ccnc(NC(=O)C2CC(=O)N(Cc3ccccc3)C2)c1 (stereo unspecified)	4.3*	5	1	2	0	3
O=C(CN1C(=O)NC(CCc2ccccc2)C1=O)Nc1cccc(Br)c1 (stereo unspecified)	-1	6	1	0	-1	0
COC(=O)C[C@@H]1CC[C@@H]2[C@@H](COc3ccc(NC(C)=O)cc3C(=O)N2C)O1	0	5	·	·	-1	1
O=C(Nc1ccc2ncccc2c1)c1ccccc1	0	0	-1	-1	-1	-3
CSC1=NC(=O)/C(=C/c2ccc(SC)cc2)S1	3	13*	1	2	-1	2
O=C(CNC(=O)c1cccc(S(=O)(=O)N2CCc3ccccc32)c1)Nc1ccccc1Br	-1	-7	-2	-5	1.2*	-2
